Reference: PubChem BioAssay AID1159580 (chemical genetic matrix, 2015)
Several values for one entry are separate records, joined by “and”; a condition that tells them apart may be missing. Identical values can stand only once. Hit rate of the full screen: of about 5,500 compounds, about 2,000 (36%) were called active. Another 18% or so got no clear call; they are omitted. Cut-off read from the data, not from the text of the source: active = normalized growth mostly below about 0.91 (no sharp cut-off); inconclusive = no clear call, values can overlap the other calls; inactive = mostly above about 0.92. This is one part of the list.

Test: chemical genetic growth profiling, strain panel (AID 1159580);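 note: tested at 20 µM; growth read once vehicle control cultures reached saturation at 30 °C; 1 = growth at the plate median or of vehicle wells; lower values mean less growth of the strain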
Conditions: S. cerevisiae deletion strains, growth OD

Measured: normalized growth

COc1cc(OC)c(-c2c(OC)cc(OC)cc2OC)c(OC)c1
inactive: locus YBR021W, strain FUR4, stronger effect = lower value 1.05 | locus YBR229C, strain ROT2, stronger effect = lower value 1.01 | locus YCL029C, strain bik1, stronger effect = lower value 0.997 | locus YDL035C, strain GPR1, stronger effect = lower value 1.02 | locus YDL074C, strain BRE1, stronger effect = lower value 1.06 | locus YDL101C, strain DUN1, stronger effect = lower value 1.03 | locus YDL185W, strain tfp1, stronger effect = lower value 1.03 | locus YDL192W, strain arf1, stronger effect = lower value 1.04 | locus YDR101C, strain arx1, stronger effect = lower value 1.02 | locus YDR162C, strain NBP2, stronger effect = lower value 1.04 | locus YDR318W, strain mcm21, stronger effect = lower value 1.03 | locus YDR388W, stronger effect = lower value 1.01 | locus YDR502C, strain sam2, stronger effect = lower value 1.05 | locus YEL061C, strain CIN8, stronger effect = lower value 1.01 | locus YER110C, stronger effect = lower value 1.02 | locus YER155C, strain BEM2, stronger effect = lower value 1.01 | locus YER167W, strain BCK2, stronger effect = lower value 1.01 | locus YGL078C, strain dbp3, stronger effect = lower value 1.05 | locus YGL086W, strain mad1, stronger effect = lower value 1.04 | locus YGL248W, strain PDE1, stronger effect = lower value 1.03 | locus YGR078C, strain PAC10, stronger effect = lower value 1.06 | locus YGR135W, strain pre9, stronger effect = lower value 1.07 | locus YGR252W, strain gcn5, stronger effect = lower value 1.05 | locus YHR030C, strain SLT2, stronger effect = lower value 0.998 | locus YHR079C, strain IRE1 (second series), stronger effect = lower value 1.02 | locus YHR079C, strain IRE1, stronger effect = lower value 0.998 | locus YHR094C, strain hxt1, stronger effect = lower value 1.03 | locus YHR129C, strain ARP1, stronger effect = lower value 1.01 | locus YHR200W, strain rpn10, stronger effect = lower value 1.03 | locus YIL066C, strain RNR3, stronger effect = lower value 1.02 | locus YIL073C, strain SPO22, stronger effect = lower value 1.1 | locus YIL125W, strain kgd1, stronger effect = lower value 1.01 | locus YIR030C, strain dcg1, stronger effect = lower value 1.02 | locus YJL095W, strain BCK1, stronger effect = lower value 1.09 and 0.999 | locus YJL134W, strain LCB3, stronger effect = lower value 1.01 | locus YJL168C, strain set2, stronger effect = lower value 1.02 | locus YJL187C, strain SWE1 (second series), stronger effect = lower value 1.06 | locus YJR066W, strain TOR1, stronger effect = lower value 0.953 | locus YJR075W, strain HOC1, stronger effect = lower value 1.04 | locus YKL009W, strain mrt4, stronger effect = lower value 1.06 | locus YKL068W, stronger effect = lower value 0.993 | locus YKL085W, strain MDH1 (second series), stronger effect = lower value 1.01 | locus YKL085W, strain MDH1, stronger effect = lower value 1.01 | locus YKL190W, strain CNB1, stronger effect = lower value 1.02 | locus YKR001C, strain vps1, stronger effect = lower value 1.05 | locus YLR039C, strain RIC1, stronger effect = lower value 1.07 | locus YLR058C, strain SHM2, stronger effect = lower value 1.04 | locus YLR102C, strain apc9, stronger effect = lower value 1.01 | locus YLR113W, strain HOG1, stronger effect = lower value 1 | locus YLR262C, strain YPT6, stronger effect = lower value 1.09 | locus YLR268W, strain sec22, stronger effect = lower value 1.02 | locus YLR371W, strain rom2, stronger effect = lower value 1.02 | locus YLR418C, strain cdc73, stronger effect = lower value 1.13 | locus YML016C, strain PPZ1, stronger effect = lower value 1.02 | locus YML032C, strain rad52, stronger effect = lower value 1.04 | locus YML124C, strain tub3, stronger effect = lower value 1.02 | locus YMR078C, strain ctf18, stronger effect = lower value 1.02 | locus YMR223W, strain ubp8, stronger effect = lower value 1.04 | locus YMR307W, strain GAS1, stronger effect = lower value 1.07 | locus YNL067W, strain RPL9B, stronger effect = lower value 1.05 | locus YNL183C, strain NPR1, stronger effect = lower value 0.948 | locus YNL233W, strain BNI4, stronger effect = lower value 1.07 | locus YNL250W, strain rad50, stronger effect = lower value 1.06 | locus YNL271C, strain bni1, stronger effect = lower value 1.02 | locus YNL298W, strain CLA4, stronger effect = lower value 1.03 | locus YNL307C, strain MCK1, stronger effect = lower value 1.03 | locus YNR052C, strain pop2, stronger effect = lower value 1.04 | locus YOL006C, strain TOP1, stronger effect = lower value 1.15 | locus YOL012C, strain htz1 0.971 | locus YOL147C, strain pex11, stronger effect = lower value 1.03 | locus YOR061W, strain CKA2, stronger effect = lower value 1.02 | locus YOR069W, strain VPS5, stronger effect = lower value 1.01 | locus YOR136W, strain idh2, stronger effect = lower value 1.03 | locus YOR144C, strain elg1, stronger effect = lower value 1.02 | locus YOR184W, strain ser1, stronger effect = lower value 1.04 | locus YOR231W, strain MKK1, stronger effect = lower value 0.976 | locus YOR316C, strain cot1, stronger effect = lower value 1.03 | locus YPL256C, strain CLN2, stronger effect = lower value 0.997 | locus YPR119W, strain clb2, stronger effect = lower value 1.01 | locus YPR141C, strain kar3, stronger effect = lower value 1.02 | locus YPR163C, strain tif3, stronger effect = lower value 1.03 | locus YPR167C, strain met16, stronger effect = lower value 1.03 | strain wtn01, stronger effect = lower value 1.03
